Laboratory results taken from PMC4552634, “A New Set of Chemical Starting Points with Plasmodium falciparum Transmission-Blocking Potential for Antimalarial Drug Discovery” (PLoS ONE, 2015).
In all, about 13,000 compounds went through this assay and about 3,200 (25%) showed an effect of 50% or more. This is one part of the list.

These molecules were tested on P. falciparum stage V gametocytes. Conditions: 48 h, 5 µM; inhibitor.
Design: BacTiter-Glo ATP luminescence viability of purified stage V gametocytes in 384-well plates, per cent inhibition versus DMSO

| SMILES | % Inhibition [%] |
| --- | --- |
| COc1ccc(N2CCN(CCCCNC(=O)c3ccc(NC(=O)c4ccc(Cl)c(Cl)c4)cc3)CC2)c(OC)c1 [TCMDC-138159] | 58.71 |
| CN(C(=O)Cc1ccc(Cl)c(Cl)c1)C1CCN(CCCCCNC(=O)/C=C/c2ccc(Cl)c(Cl)c2)CC1 [TCMDC-139986] | -22.66 |
| O=C(NCCCCN1CCN(c2cccc(Cl)c2Cl)CC1)c1ccc2c(c1)CCN(C1CCC1)CC2 [TCMDC-136053] | 20.89 |
| NC(CC1CC(=O)N1CC(=O)O)C(=O)O (stereo not drawn) [TCMDC-139050] | 9.979 |
| CNC(=O)c1cc(Nc2nnc(-c3ccc(C)c(S(=O)(=O)NC4CCCCC4)c3)c3ccccc23)ccc1OC [TCMDC-125661] | -9.997 |
| COc1ccc2c(c1)CC1CN(CCCCNC(=O)c3ccc(NC(=O)c4cc(Cl)cc(Cl)c4)cc3)CCN1C2 (stereo not drawn) [TCMDC-138223] | -15.2 |
| O=C(NCC1COc2ccccc2O1)c1cnc2c(c1)nc(-c1cnc(-c3ccccc3)[nH]1)n2CCSCc1c(F)cccc1Cl (stereo not drawn) [TCMDC-139692] | 12.96 |
| O=C(Cc1ccccc1)NC(CCN1CCC(N(C2CC2)S(=O)(=O)c2cccc(C(F)(F)F)c2)CC1)c1ccc(Cl)c(Cl)c1 (stereo not drawn) [TCMDC-141710] | 20.7 |
| Cc1cc(NCCC(=O)NCc2cccc(F)c2)nc(Nc2ccccc2)n1 [TCMDC-134730] | 9.488 |
| C=CCOC(=O)N1CCC(CNCc2cccc(-c3cccc(-c4nc5ccccc5[nH]4)c3)c2)C1.O=C(O)C(F)(F)F (stereo not drawn) [TCMDC-133046] | -7.738 |
| Cc1[nH]c(C)c(-c2cccc(-c3ccc(OC(F)(F)F)cc3)c2)c(=O)c1Br [TCMDC-135303] | 76.13 |
| CCCCN(CCCC)Cc1cc2ccccc2cc1O [TCMDC-137590] | -20.89 |
| Cc1ccc(C(=O)Nc2cc(C(F)(F)F)cc(C(F)(F)F)c2)cc1[N+](=O)[O-] [TCMDC-125645] | -10.1 |
| NC(=O)c1ccc(-c2ccc3ccnc(N)c3c2)cc1 [TCMDC-133429] | 50 |
| CC1CCN(Cc2cccc(C(=O)NCc3ccc(F)c(-c4cccc(CN5CCN[C@@H](C)C5)c4)c3)c2)CC1 [TCMDC-136206] | 100.7 |
| CCCCCCCN1CC[C@@H](C[C@H](N)Cc2ccnc3ccc(OC)cc23)[C@@H](CC)C1 [TCMDC-139827] | 11.08 |
| CC(=O)NCCNc1nccc(N2CCc3ncnc(Nc4ccc(OCc5ccccn5)c(Cl)c4)c3C2)n1 [TCMDC-135447] | 3.253 |
| O=c1cc(NCCCNCc2cc(Br)cs2)[nH]c2ccccc12 [TCMDC-139310] | -17.04 |
| CC1CN(Cc2ccc(-c3cccc(-c4nc5ccc(F)cc5[nH]4)c3)cc2)CC(C)O1 (stereo not drawn) [TCMDC-133813] | -17.46 |
| O=C(c1cccc(-c2ccc(-c3nc4cc(F)ccc4[nH]3)s2)c1)N1CCCCC1CN1CCC(O)C1 (stereo not drawn) [TCMDC-132343] | -28.04 |
| CN1CCCc2ccc(NC(=O)c3cc(-c4ccc(Cl)cc4)cs3)cc2C1 [TCMDC-133946] | 39.01 |
| O=C(CCc1c[nH]cn1)Nc1cccc(-c2ccc(-c3nc4ccccc4[nH]3)s2)c1 [TCMDC-132152] | -14.42 |

| SMILES | % Inhibition [%] |
| --- | --- |
| CCNc1cc(C(=O)N[C@@H](Cc2ccc(Cl)cc2)[C@H](O)CNC2CCCCC2)cc(N2CCCCS2(=O)=O)c1 [TCMDC-135201] | 29.54 |
| CC(C)(C)c1cc(C(=O)Nc2ccc(C(=N)N)cc2)c(O)c(C(C)(C)C)c1 [TCMDC-136316] | 24.98 |
| CC1CCC(NC(=O)c2nn(-c3ccc(Cl)cc3)c(=O)c3ccccc23)CC1 (stereo not drawn) [TCMDC-124775] | -0.9327 |
| O=C(CSc1ccccn1)Nc1c(F)cccc1F [TCMDC-123935] | 16.99 |
| Nc1ncc(OC2CCCCC2)c(N)n1 [TCMDC-137916] | 86.08 |
| Cc1ccc(/C=C/C(=O)NCCCCCN2CCC(c3c[nH]c4ccccc34)CC2)cc1 [TCMDC-139236] | 53.65 |
| Cc1ccccc1C1CCN(C2CCC(NC(=O)/C=C/c3ccc4c(c3)OC(F)(F)O4)CC2)CC1 (stereo not drawn) [TCMDC-133520] | -82.53 |
| CCOC(=O)c1ccc2nc(-c3ccc(C(=O)NCc4ccc(C(C)(C)C)cc4)cc3)[nH]c2c1 [TCMDC-140576] | -8.95 |
| CCCCCCCCc1c(C)[nH]c(C)c(Cl)c1=O [TCMDC-137538] | 68.39 |
| N=C(N)c1ccc(C(=O)Nc2cccc(C(=N)N)c2)cc1 [TCMDC-137804] | 7.039 |
| COc1ccc(NC(=O)c2cn(-c3ccc(C(C)(C)C)cc3)nc2C)cc1N1CCN(C)CC1 [TCMDC-138689] | -23.67 |
| O=C(Nc1cccc(F)c1)c1ccc(C(=O)NC2CCN(CC3CCCCC3)C2)cc1 (stereo not drawn) [TCMDC-136741] | 0.01446 |
| CC(C)N1CCC(NC(=O)N2CCCN(c3ncnc4cc(-c5ccc(Cl)cc5)sc34)CC2)CC1 [TCMDC-134390] | -12.69 |
| O=C(O)C(F)(F)F.c1cc(-c2ccc(CN3CCN(c4ccncc4)CC3)cc2)cc(-c2nc3ccccc3[nH]2)c1 [TCMDC-132556] | 5.696 |
| O=C(/C=C/C=C/c1ccc(Cl)c(Cl)c1)NCCCCCN1CCCC2CCCCC21 (stereo not drawn) [TCMDC-139469] | 92.39 |
| O=C(CNC1CCCCC1)c1ccc(O)c(O)c1 [TCMDC-123961] | 59.16 |
| CCCc1c(C(=O)NC2CCC(CN3CCC(c4c[nH]c5ccccc45)CC3)CC2)cnn1-c1c(Cl)cc(Cl)cc1Cl (stereo not drawn) [TCMDC-140423] | 74.19 |
| CC1=C(C(=O)Nc2cc3cn[nH]c3cc2F)C(c2ccc(Cl)c(NS(C)(=O)=O)c2)CC(=O)N1 (stereo not drawn) [TCMDC-136204] | 27.6 |
| COc1ccc(C=NNc2nc(-c3ccccc3)cc(=O)[nH]2)cc1OC [TCMDC-124217] | 8.014 |
| Cc1cc(N[C@@H](Cc2ccccc2)C(=O)NCCOc2ccccc2)nc(NCCc2cccs2)n1 [TCMDC-134813] | 64.23 |
| CNC(=O)c1ccccc1Nc1nc(Nc2ccc(C(=O)O)cc2)ncc1Cl [TCMDC-133803] | -5.909 |
| O=C(Nc1cccc(-c2cccc(-c3ccc(F)cc3)n2)c1)c1ccc([N+](=O)[O-])o1 [TCMDC-124807] | 101.6 |

| SMILES | % Inhibition [%] |
| --- | --- |
| COc1cc(NC(=O)c2sc(-c3ccc(Cl)cc3)cc2Cl)ccc1OCCN1CCCC1 [TCMDC-135556] | -58.99 |
| CCCCN1CCN(CC(O)CNC(=O)Nc2ccc(Cl)cc2)CC1 (stereo not drawn) [TCMDC-134646] | 4.082 |
| N#Cc1ccc(-c2ccc(C(=O)NCCCCN3CC=C(c4ccc5c(c4OCC4CC4)CCCC5)CC3)cc2)cc1 [TCMDC-138756] | 42.6 |
| Cc1ccc(Nc2nccc(Nc3ccc4c(c3)nc(Nc3cc(C(C)(C)C)on3)n4C)n2)cc1S(C)(=O)=O [TCMDC-141889] | 96.33 |
| COc1ccc(-c2cnc(N)c(-c3nc4ccc(Br)cc4[nH]3)c2)cc1 [TCMDC-133074] | -6.966 |
| COc1ccc2ncc(F)c([C@H](O)CN3CCC(NCc4cc5c(cn4)OCCO5)CC3)c2c1 [TCMDC-135296] | -10.65 |
| O=C(/C=C/c1ccc(Cl)c(Cl)c1)NCCCCCN1CCC(NC(=O)Nc2ccc3c(c2)OCO3)CC1 [TCMDC-135718] | -35.92 |
| CCCCN(CCCC)CCCN(CCCN(CCCC)CCCC)c1cc(C)nc(Nc2ccc(Cl)cc2)n1 [TCMDC-137487] | 97.2 |
| Cc1cccc(Nc2nccc(NCC(O)c3ccc(C(F)(F)F)cc3)n2)c1 (stereo not drawn) [TCMDC-136592] | -12.82 |
| CCc1c(C)nc(-n2nc(C)cc2NC(=O)C(CC)c2ccccc2)[nH]c1=O (stereo not drawn) [TCMDC-124935] | 27.05 |
| Cc1cc(N)c2cc(NC(=O)c3cccc(C(=O)Nc4ccc5nc(C)cc(N)c5c4)c3)ccc2n1 [TCMDC-139410] | 73.19 |
| CC[C@H](C)CNC(=O)c1cncc(-c2cccc(CNC3Cc4ccccc4C3)c2)c1 [TCMDC-134218] | -33.07 |
| Cc1ccc(Nc2nc(N/N=C/c3cc4c(cc3Br)OCO4)nc(Nc3ccc([N+](=O)[O-])cc3)n2)cc1C [TCMDC-124185] | 19.94 |
| CCC(CSC1CCCCC1)N(C)CCN(C)C(CC)CSC1CCCCC1 (stereo not drawn) [TCMDC-131456] | 101.8 |
| OC(CNCc1ccccc1OCc1ccccc1)c1cccc(I)c1 (stereo not drawn) [TCMDC-140522] | 41.43 |
| Cc1c(Cl)cccc1S(=O)(=O)Nc1cccc(CCN2CCC(N3CCCCC3)CC2)c1 [TCMDC-134064] | 56.09 |
| CC[C@H]1CN2CC[C@@H]1C[C@H]2[C@H](O)c1cc(N2CCCC(C)(C)C2)nc2ccc(OC)cc12 [TCMDC-141423] | 67.35 |
| CCCCc1ccc(-c2nc(NC(=O)Nc3nc(-c4ccccc4)[nH]c3C(=O)OCC)c(C(=O)OCC)[nH]2)cc1 [TCMDC-138897] | -17.92 |
| CC(=O)Nc1ccc(C#Cc2ccc(-c3c(C)[nH]c(C)c(Cl)c3=O)cc2)cc1 [TCMDC-135653] | 34.03 |
| Nc1cccc(CNCc2cccc(-c3ccc(-c4nc5ccccc5[nH]4)cc3)c2)c1.O=C(O)C(F)(F)F [TCMDC-132940] | -44.43 |
| O=C(Nc1ccc(N2CCCCC2)c(Cl)c1)c1ncn[nH]1 [TCMDC-123528] | 3.564 |
| Cc1cc(C)n(-c2nc(Nc3cccc(C(F)(F)F)c3)nc(-n3nc(C)cc3C)n2)n1 [TCMDC-125770] | 16.09 |
